Data reported in ChEMBL document CHEMBL4513149, “CO-ADD screening of MMV (CH) - MMV compounds” (2021).
Potency and affinity values are given separately.

system: Staphylococcus aureus; conditions: Concentration 20 uM; ASSAY_TEST Inhibition of Bacterial Growth; detection method Absorption (OD600); MEDIA CAMHB; plate type 384well; NBS; CORNING #3640; time 18 hr

| Compound | Inhibition [%] |
| --- | --- |
| CCOc1ccc2cc(-c3nn(C(C)(C)C)c(N)c3C(N)=O)cnc2c1.Cl | 14.66 |
| O=C(C(Cc1c[nH]c2ccccc12)NS(=O)(=O)c1ccc(Cl)cc1)N1CCCCC1 (stereo unspecified) | 2.32 |
| Cc1c[nH]c(CCNC(=O)c2cc(-c3ccc(Cl)cc3)cs2)n1 | 25.33 |
| Cc1nc2ccccn2c1C(=O)NCc1ccc(Cl)cc1 | 22.95 |
| COC(=O)c1c(NC(=O)c2c(F)c(F)c(F)c(F)c2F)sc2c1CCCCC2 | 13.36 |
| O=C(CN1CCOCC1)Nc1ccc2ncnc(Nc3ccc(OCc4cccc(F)c4)c(Cl)c3)c2c1 | 14.97 |
| CCc1nc2ccc(C(=O)NCc3ccc4c(c3)OCO4)cn2c1N(C)Cc1cccs1 | 4.69 |
| CC(C)/N=c1\cc2n(-c3ccc(Cl)cc3)c3ccccc3nc-2cc1Nc1ccc(Cl)cc1 [CLOFAZIMINE] | 59.44 |
| C[C@]1(O)C[C@@H](c2nc(-c3ccc4ccc(-c5ccccc5)nc4c3)c3c(N)nccn32)C1 [LINSITINIB] | 13.39 |
| COc1cc(C(F)(F)F)nc2ccc(C)c(N)c12 | 15.64 |
| Nc1ncnc2c1ncn2C[C@@H](O)[C@@H](O)C(=O)O [ERITADENINE] | 13.9 |
| CC(C)C(Oc1cccc2ccccc12)C(=O)O (stereo unspecified) | 10.48 |
| Cc1noc(C)c1COc1cccc(C(=O)N=c2[nH]cccc2C)c1 | 21.93 |
| CNC(=O)C1Cc2ccccc2N1C(=O)Cc1ccc(F)cc1 (stereo unspecified) | 16.81 |
| Cc1noc(C)c1C(=O)N1CCCC(c2[nH]c3c(C)cccc3c2-c2ccncc2)C1 (stereo unspecified) | 19.72 |
| CCn1cnc2c(Nc3cc(F)cc(F)c3)nc(C#N)nc21 | 36.21 |
| COc1cc(CN2CCC3(C=Cc4ccccc43)CC2)cc2c1OCO2 | -1.3 |
| CCN(CC)C(=O)N1CCN(C)CC1 [DIETHYLCARBAMAZINE] | 20.12 |

| Compound | Inhibition [%] |
| --- | --- |
| FC(F)(F)c1nnc2ccc(Cl)nn12 | 14.72 |
| O=C(c1[nH]nc2c1CCCC2)N1CCN(Cc2ccc3c(c2)OCO3)CC1 | 14.51 |
| CS(=O)(=O)N1CCC(Cn2nc(Cc3cccc4ccccc34)c3c(N)ncnc32)CC1 | 11.53 |
| CS(=O)(=O)c1ccc(C(=O)N(CC2CCCO2)c2nc3ccccc3s2)cc1[N+](=O)[O-] (stereo unspecified) | 17.15 |
| COc1ccc(S(=O)(=O)Nc2ccc(CN3CCN(C(=O)c4cccc(C#N)c4)CC3)cc2)cc1 | 1.42 |
| COc1cccc(-c2cc3c(Nc4cccnc4)nccc3[nH]2)c1 | 13.42 |
| Cc1ccc(NC(=O)c2cc(S(=O)(=O)NC(C)(C)C)ccc2C)nc1 | 21 |
| O=C(N[C@H](Cc1ccccc1)C(=O)Nc1ccccc1N1CCOCC1)c1cccs1 | 14.16 |
| CC1=Nc2ccc(Cl)cc2C(c2ccccc2)N1CCNC(=O)CN(C)C (stereo unspecified) | 20.65 |
| Cc1nnc(NCc2cccc(Cl)c2)c2ccccc12 | 21.63 |
| Cc1ccc2cc(C3NC(=O)c4ccccc4N3)c(Cl)nc2c1 (stereo unspecified) | 11.87 |
| N#Cc1ccc(-c2ccc(OCC(N)=O)cc2)cc1 | 6.41 |
| Nc1ncc(-c2cn[nH]c2)cc1-c1nc2cc(Cl)cnc2[nH]1 | -0.61 |
| O=C(NC1CC1)c1ccc(CSCc2ccccc2Cl)o1 | 11.19 |
| FC(F)(F)c1cccc(-c2nc3c(NCc4ccncc4)nccc3[nH]2)c1 | 9.41 |
| CCc1ccc([C@@H]2C[C@H](C(F)(F)F)n3ncc(C(=O)NCc4ccc(OC)cc4)c3N2)cc1 | 5.55 |
| O=C(Nc1c(O)cccc1-c1nc2c(C(=O)O)cccc2o1)c1cc(-c2ccccc2)on1 | 0.11 |
| O=C1COCc2ccc(Br)cc2N1Cc1ccc(C(F)(F)F)cc1 | 12.84 |
